Assay outcomes deposited in PubChem by National Center for Advancing Translational Sciences (NCATS).
FBPA coupling cs – qHTS Assay for Inhibitors of Fructose-1,6-bisphosphate Aldolase from Giardia Lamblia: Coupling assay counterscreen. coupling enzyme system counterscreen, AmpLite Red fluorescence. activity change, negative = inhibition, % at 58.2 µM, hits read low. actives 0.67% (n = 290,000). AID 2472, 2010; in the data active = activity change below about -30%
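Coupling enzymes only (glyceraldehyde-3-phosphate) + compound, at 57.5 uM final, 10 min RT; add substrate/coupling/AmpLite Red mix, 20 min RT; fluorescence ex 525/em 598 nm. Actives flag coupling-system interference.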
Tau fluor counter – Counterscreen qHTS for Inhibitors of Tau Fibril Formation, Fluorescence Polarization; tau K18 P301L Alexa594 fluorescence, heparin fibrillization; Potency, µM (highest dose often 57.7 µM), inactives show at the highest dose activity change, negative = decrease; actives 0.93% (n = 280,000); AID 1463, 2008; also: potency is read from the fitted curve at half-maximal effect; nearly all actives have a fitted effect of over 55% in size
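Human K18 P301L tau (15 uM unlabeled plus 0.24 uM Alexa 594-labeled, final) in 100 mM sodium acetate pH 7 was mixed with compound and 20 uM heparin and incubated 6 hr at 37 C.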
Tau ThT inhib – qHTS for Inhibitors of Tau Fibril Formation, Thioflavin T Binding; actives 2.1% (n = 270,000); Potency, µM (titrated, usually from 57.4 µM), inactives show at the top dose activity, negative = inhibition, actives largely listed as inhibitors; recombinant tau K18 P301L (four-repeat tau fragment), heparin-induced fibrillization, ThT fluorescence; AID 1460, 2008; Microtubule-associated protein tau (Homo sapiens), P10636; also: potency is read from the fitted curve at half-maximal effect; nearly all actives have a fitted effect of over 55% in size
Target sequence (P10636 561-689 P618L limits assumed): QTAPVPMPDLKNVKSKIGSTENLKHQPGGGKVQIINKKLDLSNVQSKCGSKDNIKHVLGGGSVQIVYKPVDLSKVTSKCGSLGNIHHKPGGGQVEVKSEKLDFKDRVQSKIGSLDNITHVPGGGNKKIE
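Aggregation was driven by heparin (20 uM final) acting on recombinant tau […] bearing P301L in 100 mM sodium acetate pH 7; fibrils were detected with Thioflavin T.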
JMJD2E inh – qHTS Assay for Inhibitors of Human Jumonji Domain Containing 2E (JMJD2E); actives 1.6% (n = 230,000); Lysine-specific demethylase 4E (Homo sapiens), B2RXH2; JMJD2E catalytic domain, FDH-coupled NADH fluorescence (FDH is formaldehyde dehydrogenase); AID 2147, 2009; Potency, µM (top dose mostly 57.1 µM), without a hit: top-dose activity change, negative = inhibition, actives largely listed as inhibitors; active = well fitted inhibition curve with a large enough effect, not every such curve was filed as active; inconclusive = small, poorly fitted or top-dose-only effect, or another doubt; inactive = no such curve, though single readings can be large or run the other way;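 also: potency is read from the fitted curve at half-maximal effect; 0% = wells with enzyme and -100% = buffer wells without enzyme; nearly all actives have a fitted effect of over 50% in size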
Target sequence (B2RXH2 1-337 limits assumed): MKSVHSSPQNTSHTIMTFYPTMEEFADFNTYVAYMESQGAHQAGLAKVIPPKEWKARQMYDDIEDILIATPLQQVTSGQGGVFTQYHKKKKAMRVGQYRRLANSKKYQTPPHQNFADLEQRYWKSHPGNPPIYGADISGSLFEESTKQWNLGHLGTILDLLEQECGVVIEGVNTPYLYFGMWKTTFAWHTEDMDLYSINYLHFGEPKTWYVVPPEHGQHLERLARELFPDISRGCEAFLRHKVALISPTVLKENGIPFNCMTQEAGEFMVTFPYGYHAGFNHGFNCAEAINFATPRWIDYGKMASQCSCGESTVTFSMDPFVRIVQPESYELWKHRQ
Tau fibril FP – qHTS for Inhibitors of Tau Fibril Formation, Fluorescence Polarization | actives 0.39% (n = 280,000) | Potency, µM (series often up to 57.7 µM), for the others: at the highest dose activity, negative = inhibition, actives largely listed as inhibitors | Microtubule-associated protein tau (Homo sapiens), P10636 | AID 1468, 2008 | K18 P301L tau heparin fibrillization, Alexa594 FP, 6 h; also: potency is read from the fitted curve at half-maximal effect; nearly all actives have a fitted effect of over 55% in size
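Human tau K18 […] P301L fragment, 15 uM unlabeled plus 0.24 uM Alexa 594-labeled tau (final), with compound and 20 uM heparin in 100 mM sodium acetate pH 7; 6 hr at 37 C, then Alexa 594 FP read.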
* = called active by the depositor; ? = inconclusive; . = no result given; ! = a repeat was not active; [ ] = remark or other dose. Sampled rows, rich in hits. Any-hit rate of the full collection: about 3%. Unless noted, calls follow the shape of the dose curve; as a rule, active = well fitted curve in the direction sought with a large enough effect; inconclusive = small, poorly fitted or top-dose-only effect, or another doubt; inactive = no such curve, though single readings can be large; an effect the other way counts as inactive or inconclusive. Unless noted, % is scaled to controls: 0 for no effect and ±100 for the full control effect.

SMILES	FBPA coupling cs	Tau fluor counter	Tau ThT inhib	JMJD2E inh	Tau fibril FP
Cc1cc(C)c(Cn2c(C)c(CNCCCc3ccccc3)c(C(=O)O)c2C)c(C)c1	.	1%	-13%	.	-7%
CCN(CC)S(=O)(=O)c1ccc(C(=O)NCCSc2c(-c3ccccc3)[nH]c3ccccc23)cc1	.	4.5µM*[quencher]	-10%	.	-8%
c1ccc(-c2[nH]ncc2-c2ccnc3ccccc23)nc1	-7	.	.	.	.
CN(C(=O)NCc1noc2ccccc12)c1cccc(Cl)c1	.	-2%	2%	.	4%
Nc1ncc(N=Nc2cc(C(=O)O)ccc2Cl)s1	1	-28%	14µM*	25µM*	?
O=C(NC1CC(=O)N(c2ccc(F)cc2)C1)c1ccc(S(=O)(=O)N2CCOCC2)cc1 (configuration not stated)	.	1%	9%	.	-9%
O=[N+]([O-])c1cc(/C=N/N/C(=N/c2ccccn2)c2ccccn2)ccc1O	-3	-13%	?	18µM*	-11%
CC(=O)C1=C(C)NC(SCC(=O)c2ccc(Cl)c(Cl)c2)=C(C#N)C1c1ccco1 (configuration not stated)	-2	-10%	6%	-1%	1%
Cc1ccc(OCC(=O)N/N=C\c2ccc(-c3cccc(C(=O)O)c3)o2)c(C)c1	4	-23%	7.9µM*	4%	5%
NC(=O)c1cc[n+](CC(=O)c2ccc(NC(=O)c3ccccc3)cc2)cc1	0	-8%	?	13µM*	-18%
O=C1/C(=C\c2ccccn2)SC(=S)N1Nc1ncc(C(F)(F)F)cc1Cl	.	-29%	28µM*	-1%	?
CSCC[C@H](NC(=O)[C@H](CC(C)C)N1CCC(NC(=O)[C@@H](NC(=O)[C@H](Cc2ccccc2)NC(=O)[C@H](CO)NC(=O)[C@H](CC(=O)O)NC(=O)[C@@H](N)CCCCN)C(C)C)C1=O)C(N)=O (some centres not stated)	1	.	.	.	.
COc1ccc(/C=N/NC(=O)c2ccc(O)cc2)cc1CN1CCCc2ccccc21	-4	14µM*[quencher]	?	-15%	?
O=C(Nc1ccccc1)c1ccc(NCC2CCCO2)c([N+](=O)[O-])c1 (configuration not stated)	2	-3%	7%	8%	-13%
O=C(O)c1cc(C(=O)O)cc(-c2ccc(/C=c3/sc4nc5ccccc5n4c3=O)o2)c1	-8	-8%	?	13µM*	2%
Cc1ccc(Nc2c(-c3ccccc3O)nc3cnccn23)cc1	-4	18µM*[quencher]	-17%	-24%	10%
CC(C)(C)C1=CC(=O)C(=O)C(C(C)(C)C)=C1	-48*	-16%	?	-4%	?
Nc1c(C(=O)O)ccc2c1C(=O)c1ccccc1C2=O	7	-29%	10µM*	3%	-11%
CN(C)c1ccc(NC(=O)/C=C/c2ccccc2Cl)cc1	0	?	?	-4%	17%
CC(=O)Nc1ccc(NS(=O)(=O)c2ccccc2)c2ccccc12	-1	.	.	.	.
Cn1c(SCC(=O)N/N=C/c2cccs2)nc2ccccc21	-16	-5%	-11%	0%	-10%
COc1cccc(CNc2ccc(N3CCCCC3)cc2)c1OC	-34*	?	14µM*	11µM*	?
COC(=O)C1=C(C)OC(N)=C(C#N)C1c1cc(OC)c(OCC(N)=O)cc1Cl (configuration not stated)	-30*	-8%	?	?	-8%
C#CCOc1ccc(/C=C2/C(=O)N(c3cccc(C(=O)O)c3)N=C2C)cc1OC	7	.	.	.	.
CCOC(=O)c1ccc(N2C(=O)c3[nH]nc(-c4ccc(OC)cc4)c3C2c2ccc(C)cc2)cc1 (configuration not stated)	.	?	-5%	.	?
SMILES	FBPA coupling cs	Tau fluor counter	Tau ThT inhib	JMJD2E inh	Tau fibril FP
Cc1c(NC(=S)N/N=C/c2ccc(O)cc2)c(=O)n(-c2ccccc2)n1C	1	-14%	-8%	-23%	-3%
Cc1cc(C(=O)N/N=C/c2cccc([N+](=O)[O-])c2)c2ccccc2n1	-16	-8%	?	-6%	-7%
Nc1ccccc1C(=O)/C=C/c1ccc2c(c1)OCO2	-1	-22%	14µM*!	-1%	2%
Cc1ccc(OCC(=O)NCC(c2ccc(Cl)cc2)N2CCCCC2)cc1 (configuration not stated)	.	-3%	-5%	.	7%
CCOc1ccc2nc(Cl)c(C3CC(c4ccc(OC)cc4)=NN3S(C)(=O)=O)cc2c1 (configuration not stated)	.	?	-8%	.	35µM*
O=C(/C=C/c1ccccc1)n1cnnc1SC/C=C/c1ccccc1	1	-13%	28µM*	0%	?
CCOC(=O)/C(N=Nc1c(C)n(C)n(-c2ccccc2)c1=O)=C(\C)O	4	-8%	-10%	-6%	-3%
Cc1ccc(CNC(=O)c2c3c(nc4ccccc24)C(=O)N(C2CCCCC2)C3)cc1	.	-5%	-15%	.	-6%
Oc1c(N=NC(=S)Nc2ccccc2F)c2ccccc2n1Cc1ccccc1Cl	0	?	-19%	8%	?
Cc1ccc(-c2nc(SCC(=O)NCC3CCCO3)c(-c3ccc(Cl)cc3)[nH]2)cc1 (configuration not stated)	0	?	-6%	?	0%
CCCC(=O)Nc1cc(OC)c(NC(=O)NC2CCCCC2)cc1OC	-45*	0%	3%	9%	5%
COc1cccc(N=Nc2c(N)[nH]n3c(=O)c4c(nc23)CCCC4)c1	-2	?	1.4µM*	-4%	3%
CC1=C(c2ccc(Cl)cc2)S(=O)(=O)N=C1N1CCN(c2cccc(C)c2)C(C)C1 (configuration not stated)	.	-17%	?	.	12%
CC1=NN(C(N)=S)C(=O)C1N=Nc1ccccc1C (configuration not stated)	6	-15%	10µM*	6%	4%
COC(=O)CSC1=C(C#N)C(c2ccc(C(C)C)cc2)CC(=O)N1 (configuration not stated)	0	-14%	-6%	-1%	8%
CCC1CN(C(=O)NCc2ccc(C)cc2)c2ccccc2O1 (configuration not stated)	0	16µM*[quencher]	?	.	?
CCN(CC)S(=O)(=O)c1cc(C)ccc1NC(=S)Nc1cccnc1	-2	?	8%	?	32µM*
CCOC(=O)c1sc2cc([N+](=O)[O-])cc(SCCO)c2c1N	1	-26%	2.2µM*	-9%	4%
Cc1cccc(-n2ncc3c(Nc4ccc(Oc5ccc(Cl)cc5)cc4)ncnc32)c1	.	4µM*[quencher]	8%	.	13µM*
FC(F)(F)c1cccc(NC(=S)Nc2cccc(NC(=S)Nc3cccc(C(F)(F)F)c3)n2)c1	-3	13µM*[quencher]	-3%	?	20µM*
Cc1ccc(Nc2c(-c3ccncc3)nc3ccc(C)cn23)cc1	.	-28%	?	.	14%
CCC(CO)Nc1ccc(-c2n[nH]c(=O)c3ccccc23)cc1[N+](=O)[O-] (configuration not stated)	5	.	.	.	.
Cc1cc(C)c(NC(=O)C2CCN(C(=O)N3CC(C)Oc4ccc(Cl)cc43)CC2)c(C)c1 (configuration not stated)	.	-4%	-17%	.	1%
O=[N+]([O-])c1cc(C(F)(F)F)ccc1NCCc1c[nH]c2ccc(O)cc12	2	28µM*[quencher]	18µM*	-2%	0%
CN(C)c1ccc(-c2ccc(C3C4C=CCCC4(C)C(=O)N3Cc3ccccc3)c(F)c2)cc1 (configuration not stated)	0	.	.	.	.
